High-throughput results as filed in PubChem.
Shown are actives, neighbours in structure and some others; about 5.3% of the full set was active somewhere.
Tau ThT inhib: qHTS for Inhibitors of Tau Fibril Formation, Thioflavin T Binding; recombinant tau K18 P301L, heparin-induced fibrillization, ThT fluorescence; Potency, µM (top dose mostly 57.4 µM), for the others: top-dose activity, negative = inhibition, most hits filed as inhibitors; Microtubule-associated protein tau (Homo sapiens), P10636; 270,000 tested, 2.1% active; AID 1460, 2008; further: potency means the concentration at half of the fitted maximal effect; nearly all actives have a fitted effect of over 55% in size
Target sequence (P10636 561-689 P618L limits assumed): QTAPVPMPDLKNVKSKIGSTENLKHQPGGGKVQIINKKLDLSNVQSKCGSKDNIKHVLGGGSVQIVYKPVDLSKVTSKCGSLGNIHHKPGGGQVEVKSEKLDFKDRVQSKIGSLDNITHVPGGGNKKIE
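Tau K18 P301L fragment (15 uM unlabeled plus 0.24 uM Alexa 594-labeled) in 100 mM sodium acetate pH 7 with compound, fibrillization induced by 20 uM heparin for 6 hr at 37 C. Thioflavin T (30 uM) added, fluorescence read after 1 hr (ex 450, em 510 nm).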
Coupling enz: qHTS Assay for Inhibitors of Fructose-1,6-bisphosphate Aldolase from Giardia Lamblia: Coupling assay counterscreen | coupling enzyme system counterscreen, AmpLite Red fluorescence | activity change, negative = inhibition, % at 58.2 µM, hits read low | 290,000 tested, 0.67% active | AID 2472, 2010; in the data active means activity change below about -30%
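Fluorescence at 525 nm excitation and 598 nm emission measured inhibition of the coupled detection system without aldolase. Compounds (at 57.5 uM final) were preincubated 10 min at room temperature with coupling enzyme reagent before a 20 min substrate/AmpLite Red step.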
Tau fluor cs: Counterscreen qHTS for Inhibitors of Tau Fibril Formation, Fluorescence Polarization; tau K18 P301L Alexa594 fluorescence, heparin fibrillization; Potency, µM (doses to about 57.7 µM), for the others: top-dose activity change, negative = decrease; 280,000 tested, 0.93% active; AID 1463, 2008; further: potency means the concentration at half of the fitted maximal effect; nearly all actives have a fitted effect of over 55% in size
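Human tau K18 P301L (15 uM unlabeled, 0.24 uM Alexa 594-labeled) in 100 mM sodium acetate pH 7 with 20 uM heparin, 6 hr at 37 C. ThT 30 uM added, 1 hr ambient; Alexa 594 FP and total fluorescence read at 555/632 nm.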
Sfp PPTase inh: qHTS Assay for Inhibitors of Bacillus subtilis Sfp phosphopantetheinyl transferase (PPTase); AID 1490, 2009; 4'-phosphopantetheinyl transferase ffp (Bacillus subtilis), Q9F4F7; Potency, µM, inactives show largest response in the series, negative = inhibition, hits mostly inhibitors; 310,000 tested, 3.5% active; Biochemical Sfp PPTase activity, qHTS;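 further: the enzyme is Sfp with the accession as filed and its product quenches rhodamine fluorescence; potency means the concentration at half of the fitted maximal effect; 0% = enzyme reaction without inhibitor and -100% = no enzyme wells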
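Step 1, compound plus 15 nM Sfp-PPTase, 15 min, room temperature. Step 2, add rhodamine-CoA (5 uM) and BHQ-2-YbbR (12.5 uM). Step 3, read 525/598 nm fluorescence at 0 and 30 min.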
KDM4E inh: qHTS Assay for Inhibitors of Human Jumonji Domain Containing 2E (JMJD2E) | Lysine-specific demethylase 4E (Homo sapiens), B2RXH2 | AID 2147, 2009 | 230,000 tested, 1.6% active | JMJD2E catalytic domain, FDH-coupled NADH fluorescence (FDH is formaldehyde dehydrogenase) | Potency, µM (doses to about 57.1 µM), inactives show at the highest dose activity change, negative = inhibition, most hits filed as inhibitors; active means well fitted inhibition curve with a large enough effect, not every such curve was filed as active; inconclusive means small, poorly fitted or top-dose-only effect, or another doubt; inactive means no such curve, though single readings can be large or run the other way;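 further: potency means the concentration at half of the fitted maximal effect; 0% = wells with enzyme and -100% = buffer wells without enzyme; nearly all actives have a fitted effect of over 50% in size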
Target sequence (B2RXH2 1-337 limits assumed): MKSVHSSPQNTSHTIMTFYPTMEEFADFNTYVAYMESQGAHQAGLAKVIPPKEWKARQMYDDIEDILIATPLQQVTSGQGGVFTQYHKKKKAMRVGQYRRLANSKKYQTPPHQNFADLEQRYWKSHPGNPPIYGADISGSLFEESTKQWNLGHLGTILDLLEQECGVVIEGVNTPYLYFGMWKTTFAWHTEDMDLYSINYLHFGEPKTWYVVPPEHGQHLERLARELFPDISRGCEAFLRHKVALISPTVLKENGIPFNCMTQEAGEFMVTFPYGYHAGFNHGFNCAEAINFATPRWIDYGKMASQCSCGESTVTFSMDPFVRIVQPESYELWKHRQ
Tau FP inhib: qHTS for Inhibitors of Tau Fibril Formation, Fluorescence Polarization; Microtubule-associated protein tau (Homo sapiens), P10636; K18 P301L tau heparin fibrillization, Alexa594 FP, 6 h; Potency, µM (series often up to 57.7 µM), inactives show at the highest dose activity, negative = inhibition, most hits filed as inhibitors; 280,000 tested, 0.39% active; AID 1468, 2008; further: potency means the concentration at half of the fitted maximal effect; nearly all actives have a fitted effect of over 55% in size
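Steps: dispense K18 P301L tau (15 uM plus 0.24 uM Alexa 594 tracer, final) in pH 7 sodium acetate; add compound; add heparin (20 uM final); incubate 6 hr, 37 C; add ThT (30 uM final); after 1 hr ambient, read FP.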
The depositor's hits bear a star; ? = inconclusive; / = no result given; ! = not confirmed by another sample; [ ] = remark or other dose. Unless noted, the call rests on the fitted dose curve; in most records, active means well fitted curve in the direction sought with a large enough effect; inconclusive means small, poorly fitted or top-dose-only effect, or another doubt; inactive means no such curve, though single readings can be large; an effect the other way counts as inactive or inconclusive. Unless noted, on the % scale 0 is the no-effect control and ±100 the full control effect.

SMILES	Tau ThT inhib	Coupling enz	Tau fluor cs	Sfp PPTase inh	KDM4E inh	Tau FP inhib
Cc1ccc(S(=O)(=O)N(CC(=O)NCCSCc2ccco2)c2ccc(F)cc2)cc1	?	0	-10%	56µM*	-2%	4%
Cc1ccccc1Cn1c(CN2CCC(C(=O)NCc3cccnc3)CC2)cc2ccccc21	-11%	/	-12%	/	/	-1%
Cc1ccc(/C=N/N=C2/NC(=O)C(CC(=O)N3CCOCC3)S2)cc1 (stereo unspecified)	-6%	2	7%	40µM*	10%	-2%
CCc1ccccc1NC(=O)Nc1cccs1	-8%	-3	-22%	50µM*	3%	9%
CC[N+]1=C(C)C(C)(C)c2cc(C)ccc21	3.5µM*	4	0.71µM*[fluorescent]	-12%	-14%	?
C=CCn1c(SCC(C)=O)nc2scc(-c3ccc(C)o3)c2c1=O	/	2	/	50µM*	/	/
Cc1ccc2c(Sc3ccccc3)c(C(=O)NCc3ccccc3F)[nH]c2c1	-16%	/	-27%	/	/	11%
Cc1noc(C)c1-c1ccc2ncnc(NCc3cccnc3)c2c1	/	4	/	28%	/	/
CC1CCCN(c2ncnc3c2cnn3-c2ccccc2)C1 (stereo unspecified)	?	-5	-13%	89µM*	-18%	-6%
O=C(NCCn1cc(SCc2ccccc2Cl)c2ccccc21)c1cccs1	-26%	/	3.2µM*[quencher]	/	/	?
COc1ccc2c(c1-c1c3c(cc(Br)c1OC)CCCC3)CCCC2	-10%	2	-5%	8%	7%	11%
Cc1cccc(CNc2ncncc2-c2ccccc2C)c1	/	2	/	3%	/	/
C/C(=N\Nc1ccc([N+](=O)[O-])cc1)c1cccc(N)c1	3.5µM*	-24	16µM*[quencher]	-7%	4%	?
C#CCCCO/N=C1/C[C@@H](O)[C@@H](O)[C@@H]2[C@@H]3C(=O)N(Cc4ccc5c(c4)OCO5)C(=O)[C@H]3CC[C@H]12	-5%[11.5 µM]	1	2%[11.6 µM]	-13%	/	0%[11.6 µM]
COc1ccc(Nc2oc(COc3ccc(Cl)cc3)nc2C#N)cc1	?	1	20µM*[quencher]	1%	-7%	11%
CCOc1cc(/C=N/n2c(COc3ccccc3)n[nH]c2=S)ccc1O	/	3	/	-12%	/	/
CCOC(=O)C(NC(=O)Nc1ccc(O)cc1)(c1ccccc1)C(F)(F)F (stereo unspecified)	?	-39*	-29%	-3%	-8%	?
COCC(=O)NCCSc1c(C)[nH]c2ccccc12	2%	-1	5%	-5%	?	2%
Cc1noc(/C=C/c2cccs2)c1S(=O)(=O)N1CCC(C(=O)Nc2ccc(F)c(Cl)c2)CC1	4%	/	?	/	/	?
CCCCC/C=C\C\C=C/C=C/C=C/[C@@H](SC[C@H](NC(=O)CC[C@H](N)C(=O)O)C(=O)NCC(=O)O)[C@@H](O)CCCC(=O)O	3%	/	7%	7%	/	4%
Cn1cccc1C(=O)N1CCC[C@@]2(CCN(c3ccncc3)C2)C1	/	2	/	-8%	/	/
Cc1oc2ncn(CC(C)C)c(=O)c2c1C(=O)Nc1cc(F)ccc1F	1%	/	-18%	/	/	?
CCN1/C(=C/c2ccc3cccc(C)c3[n+]2CC)Sc2ccccc21	?	5	18%	8.9µM*	0%	?
CCOC(=O)C(NC(C)=O)(N1CCOCC1)C(F)(F)F (stereo unspecified)	?	-1	-7%	22%	1%	?
CCN1/C(=C/c2ccc3cc(C)cc(C)c3[n+]2CC)Sc2cc(C)ccc21	4.5µM*	1	?	10µM*	?	?
SMILES	Tau ThT inhib	Coupling enz	Tau fluor cs	Sfp PPTase inh	KDM4E inh	Tau FP inhib
Cc1occc1C(=O)n1nnc2ccccc21	?	3	-7%	32µM*	2%	8%
COC(=O)[C@H](COC(C)(C)C)NC(=O)O[C@H]1C(=O)c2cc(OC)ccc2O[C@@H]1c1ccc(OC)c(Br)c1	-8%	0	-15%	19%	?	-2%
Cc1ccc(S(=O)(=O)N2CCOCC2)cc1NC(=O)CSc1nc(N)cc(=O)[nH]1	-12%	9	-7%	71µM*	-3%	-5%
O=C1NC(=O)c2cc(Nc3ccc(F)cc3)c(Nc3ccc(F)cc3)cc21	13µM*	-5	14µM*[quencher]	?	/	-5%
Cc1ccc(-c2nnn(CC(=O)N(CC(=O)NCc3ccccc3)c3cccc(C)c3C)n2)o1	-32%	0	-19%	25µM*	-1%	-7%
O=C(Nc1nnc(-c2ccco2)o1)c1ccc(N2C(=O)CCC2=O)cc1	-11%	-3	-9%	79µM*	-1%	-1%
COc1ccc2cc(C3CC(c4ccco4)=NN3C(=O)CCC(=O)O)c(Cl)nc2c1 (stereo unspecified)	-12%	7	-7%	50µM*	?	-4%
N#CC1=C(SCC(=O)Nc2cccc3cccnc23)NC(=O)C(C#N)C12CCCCC2 (stereo unspecified)	-11%	-36*	-23%	7%	-8%	1%
CCOC(=O)c1c(-c2cccs2)csc1NC(=O)CN1CCOCC1	-12%	5	-6%	-21%	?	3%
Cc1nc(NS(=O)(=O)c2ccccc2)sc1NC(=O)OCCN(C)C	?	-1	-10%	20µM*	-3%	-4%
Cc1cc(C)c(C#N)c(SCC(=O)N2CCCCC2)n1	-4%	0	-10%	32µM*	4%	?
C/C(CCC(=O)OC[C@@H]1O[C@H](C#Cc2ccccc2)C=C[C@@H]1Oc1ccc(C)cc1)=N/OC[C@@H](O)[C@H]1O[C@H]2OC(C)(C)O[C@H]2[C@@H]1O	3%[11.5 µM]	2	-3%[11.6 µM]	14%	/	-1%[11.6 µM]
O=c1ccc2cc(O)c(O)cc2o1	?	1	-15%	56µM*!	?	-8%
CCN(C(=O)CSc1nc2ccccc2n1CC(=O)N1CCCC(C)C1)c1ccccc1 (stereo unspecified)	-1%	/	4%	/	/	5%
CC(=O)Nc1cccc(-c2nnc(SCC(=O)c3cc([N+](=O)[O-])ccc3Br)o2)c1	?	/	14µM*[quencher]	/	/	-19%
c1ccc(-c2nnc3sc(-c4ccncc4)nn23)cc1	-9%	2	-7%	-19%	-21%	8%
COCCn1c(C)cc(O)c(C(c2ccccc2)N2CCN(c3ccccc3)CC2)c1=O (stereo unspecified)	?	/	2%	/	/	-8%
